These results are taken from PubChem BioAssay (NCI).

Molecules are shown by their SMILES. This is part of a sample that, as a whole, favours compounds with a hit. Of some 83,000 tested, about 20% had one in any assay.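 Plates (96-well) were seeded with cells, treated with compound at one concentration, and incubated for 48 hours before percent growth was determined.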 A number with no mark means an inactive call. Calls of active or inactive are those of the source. Rule for the calls: active = growth percent below 10; inactive = the rest.

Among the test systems are SK-MEL-2 melanoma; EKVX NSCLC; SN12C renal; UO-31 renal; TK-10 renal; ACHN renal; CAKI-1 renal; A498 renal; CCRF-CEM leukemia; MOLT-4 leukemia; SR leukemia; RPMI-8226 leukemia; OVCAR-8 ovarian; OVCAR-5 ovarian; OVCAR-4 ovarian; SK-OV-3 ovarian; IGROV1 ovarian; OVCAR-3 ovarian; HS 578T breast; NCI/ADR-RES ovarian.
Common to all, as to assay: NCI-60 one-dose screen, 48 h (100 = growth as untreated, 0 = no growth, -100 = all killed)
Common to all, as to settings: 10 µM unless noted

As for `COc1ccc(-n2nc(C)c3c(Nc4ccc(NC(=O)Nc5c(Cl)cccc5Cl)cc4)ncnc32)cc1`, the growth is 79.1% in the test on SK-MEL-2 melanoma; 67% in the test on EKVX NSCLC; 77% in the test with SN12C renal; 8.74% (active) with UO-31 renal; 59.8% with TK-10 renal; 43.3% in the test on ACHN renal. Further, the growth with CAKI-1 renal is 57.9%; in the test on A498 renal, 63.4%; with CCRF-CEM leukemia, 84.5%; in the test with MOLT-4 leukemia, 81.7%; in the test on SR leukemia, 32.2%; in the test with RPMI-8226 leukemia it was 50.7%. For the same compound, the growth in the test with OVCAR-8 ovarian was 56%; in the test with OVCAR-5 ovarian, 97.8%; in the test on OVCAR-4 ovarian, 60.9%; with SK-OV-3 ovarian, 83.3%; in the test on IGROV1 ovarian it was 71.7%; with OVCAR-3 ovarian, 40.8%. The growth in the test with HS 578T breast is 71.7%; in the test on NCI/ADR-RES ovarian, 55.9%.

Turning to `COc1ccc(-c2nn(-c3ccc(Cl)cc3)cc2-c2nc3ccccc3[nH]2)cc1`, the growth with SK-MEL-2 melanoma is 101%; in the test on EKVX NSCLC, 85.2%; with SN12C renal it was 85.7%; with UO-31 renal, 44.4%; in the test with TK-10 renal it was 91.2%; in the test with ACHN renal, 89.5%. In addition, the growth is 92% with CAKI-1 renal; 100% with A498 renal; 99.9% with CCRF-CEM leukemia; 81.8% with MOLT-4 leukemia; 80.3% with SR leukemia; 93.9% with RPMI-8226 leukemia. For the same compound, the growth in the test with OVCAR-8 ovarian was 105%; in the test with OVCAR-5 ovarian, 110%; with OVCAR-4 ovarian, 88%; in the test with SK-OV-3 ovarian, 101%; in the test on IGROV1 ovarian, 71.4%; with OVCAR-3 ovarian, 94%. The growth is 93% in the test with HS 578T breast and 102% in the test with NCI/ADR-RES ovarian.

Consider `CCCc1cc(=O)n2c(C(=O)Nc3cccc(C(=O)OCC)c3)c(C(=O)Nc3ccc(F)cc3)sc2n1`, for which the growth was 63.4% [30 µM] with SK-MEL-2 melanoma; 92.8% [30 µM] in the test on EKVX NSCLC; 28.8% [30 µM] with SN12C renal; 15.7% [30 µM] in the test on UO-31 renal; 45% [30 µM] in the test on TK-10 renal; 38.9% [30 µM] with ACHN renal. For the same compound, the growth in the test on CAKI-1 renal is 17.3% [30 µM]; in the test on A498 renal it was 8.74% [30 µM] (active); in the test with CCRF-CEM leukemia it was 40.9% [30 µM]; with MOLT-4 leukemia it was 127% [30 µM]; in the test with SR leukemia, 82.4% [30 µM]; in the test on RPMI-8226 leukemia it was 57% [30 µM]. The growth was -19.2% [30 µM] (active) with OVCAR-8 ovarian; 71.2% [30 µM] in the test on OVCAR-5 ovarian; 9.71% [30 µM] (active) in the test with OVCAR-4 ovarian; 62.2% [30 µM] with SK-OV-3 ovarian; 42.2% [30 µM] in the test with IGROV1 ovarian; -4.26% [30 µM] (active) in the test with OVCAR-3 ovarian. Further, the growth is 14.3% [30 µM] in the test with HS 578T breast and 47.3% [30 µM] in the test with NCI/ADR-RES ovarian.

Regarding `O=C(C(=O)c1ccc2c(c1)OCO2)c1ccc2c(c1)OCO2`, the growth in the test on SK-MEL-2 melanoma is 112%; in the test with EKVX NSCLC it was 124%; in the test with SN12C renal it was 107%; with UO-31 renal it was 100%; in the test with TK-10 renal it was 105%; with ACHN renal, 111%. Moreover, the growth in the test on CAKI-1 renal was 107%; in the test on A498 renal, 98.1%; in the test with CCRF-CEM leukemia it was 95.6%; in the test on MOLT-4 leukemia, 117%; in the test on SR leukemia it was 106%; in the test on RPMI-8226 leukemia, 101%. For the same compound, the growth in the test with OVCAR-8 ovarian is 95.3%; in the test on OVCAR-5 ovarian, 109%; with OVCAR-4 ovarian it was 99.8%; in the test with SK-OV-3 ovarian it was 114%; in the test with IGROV1 ovarian, 124%; in the test on OVCAR-3 ovarian it was 105%. The growth with NCI/ADR-RES ovarian is 117%.

As to `CCOc1cc2ncc(C#N)c(Nc3ccc(OCc4cccc(F)c4)c(Cl)c3)c2cc1NC(=O)CCCCC1CCSS1` (centres undefined), the growth in the test with SK-MEL-2 melanoma was 94.3%; with EKVX NSCLC, 78.5%; with SN12C renal, 88.6%; in the test on UO-31 renal it was 55.8%; in the test on TK-10 renal, 92.2%; with ACHN renal, 91.3%. Besides, the growth in the test with CAKI-1 renal is 72%; in the test on A498 renal it was 70.1%; with CCRF-CEM leukemia, 78.9%; in the test on MOLT-4 leukemia, 78.5%; in the test on SR leukemia, 92.4%; in the test on RPMI-8226 leukemia it was 78.6%. Moreover, the growth in the test with OVCAR-8 ovarian was 91%; in the test on OVCAR-5 ovarian, 111%; with OVCAR-4 ovarian, 99.6%; with SK-OV-3 ovarian, 83.7%; with IGROV1 ovarian, 82.2%; in the test on OVCAR-3 ovarian, 102%. In addition, the growth in the test on HS 578T breast is 91.3%; in the test on NCI/ADR-RES ovarian it was 101%.

For `O=C1c2cccc3cccc(c23)C(=O)N1CCCCN1CCN(CCCCOc2ccc(-c3nc4ccc(N5CCOCC5)cc4[nH]3)cc2)CC1`, the growth with SK-MEL-2 melanoma was 90.4%; in the test on EKVX NSCLC it was 91.7%; with SN12C renal, 94.7%; in the test with UO-31 renal it was 32.8%; in the test with TK-10 renal, 114%; with ACHN renal, 104%. In addition, the growth is 79.8% in the test on CAKI-1 renal; 111% in the test on A498 renal; 30.8% with CCRF-CEM leukemia; 52.3% in the test on MOLT-4 leukemia; -65% (active) with SR leukemia; 32.4% in the test with RPMI-8226 leukemia. The growth is 22% in the test on OVCAR-8 ovarian; 109% with OVCAR-5 ovarian; 79.4% with OVCAR-4 ovarian; 95.9% with SK-OV-3 ovarian; 68.9% in the test with IGROV1 ovarian; 100% in the test on OVCAR-3 ovarian. Besides, the figures for the growth in the test with HS 578T breast and in the test with NCI/ADR-RES ovarian were 86.6% and 76.6%, respectively.

On to `Cc1ccc(-c2onc3c(=O)[nH]nc(-c4ccccc4)c23)cc1`, for which the growth with SK-MEL-2 melanoma was 25.6%; in the test with EKVX NSCLC, 39%; with SN12C renal it was 37.4%; in the test on UO-31 renal, 47.7%; in the test with TK-10 renal, 55%; in the test on ACHN renal it was 56.9%. Besides, the growth in the test on CAKI-1 renal was 33.9%; in the test with A498 renal, 30%; with CCRF-CEM leukemia, 20.5%; with MOLT-4 leukemia it was 26%; in the test with SR leukemia, 28%; with RPMI-8226 leukemia it was 17.9%. The growth is 36.7% with OVCAR-8 ovarian; 62.3% in the test on OVCAR-5 ovarian; 67.3% in the test with OVCAR-4 ovarian; 14.9% with SK-OV-3 ovarian; 52.4% in the test on IGROV1 ovarian; 7.2% (active) in the test on OVCAR-3 ovarian. For the same compound, the growth was 16.7% with HS 578T breast and 25.2% with NCI/ADR-RES ovarian.

Turning to `COc1ccc(/C=C/c2nc3ccccc3nc2/C=C/c2ccc(OC)cc2)cc1`, the growth in the test with SK-MEL-2 melanoma is 101%; with EKVX NSCLC it was 96.2%; in the test on SN12C renal, 101%; in the test on UO-31 renal it was 84.7%; in the test on TK-10 renal it was 95.8%; in the test on ACHN renal, 97.6%. For the same compound, the growth in the test with CAKI-1 renal was 86.4%; in the test on A498 renal, 83.9%; with CCRF-CEM leukemia it was 98.2%; in the test on MOLT-4 leukemia, 99.1%; in the test with SR leukemia, 83.8%; with RPMI-8226 leukemia it was 98.5%. The growth was 99.5% in the test with OVCAR-8 ovarian; 99.8% in the test on OVCAR-5 ovarian; 88.7% with OVCAR-4 ovarian; 102% in the test with SK-OV-3 ovarian; 110% in the test on IGROV1 ovarian; 104% in the test on OVCAR-3 ovarian. For the same compound, the growth in the test on HS 578T breast was 90.8%; with NCI/ADR-RES ovarian, 99.5%.
